These results are taken from the OligoGym collection.
Note: reference of the scale not given here.

One experiment concerns the target ACSL3. Nature of the experiment: pooled miR-30 sensor sort-seq; sequence = guide strand. To be noted: shRNA.
Regarding TATCTAAAGTATCACATCCAGG, the sensor-assay potency score (higher = more potent) was -0.889.
On to TTATCTAAAGTATCACATCCAG, for which the sensor-assay potency score (higher = more potent) is -0.397.
Sequence TTCTTTACTAGTAATGATGTTG showed a sensor-assay potency score (higher = more potent) of 0.0529.
TATTGTAGTCCCACACTTCGGA had a sensor-assay potency score (higher = more potent) of 0.568.
Consider TAAAGTATCACATCCAGGGTAT, for which the sensor-assay potency score (higher = more potent) was 0.0296.
The sequence TTTAGCTTCATGGTAGATGGTT showed a sensor-assay potency score (higher = more potent) of 0.468.
As to TTTTTGAAGACTGATCTGCTAA, the sensor-assay potency score (higher = more potent) amounted to 0.185.
Same read-out and setting: in the case of TACAGAGCCACCTTTGTCCATT it was -0.892.

For a further experiment, the target named is ACSM2A. The experiment is described as above. To be noted: shRNA.
Sequence ATGATCTGTACATCATAACAGG registered a sensor-assay potency score (higher = more potent) of -1.32.
The same measure, in the same setting: the figure for TCATGGGACAGGAACTGCGAGG is -1.14.
TTGTCTCGAAGCTTGGCTCGTT had a sensor-assay potency score (higher = more potent) of 0.119.

The target of another experiment is ACSM2B. Described as above. Conditions: shRNA.
Sequence TGACTTCACATGCTGCTGCAGC yielded a sensor-assay potency score (higher = more potent) of -0.423.
On to TTGGGTACTTGTATGGGGCTGT, for which the sensor-assay potency score (higher = more potent) worked out at 0.442.
TCCTGCTGTAGCAACATCCGGT: the sensor-assay potency score (higher = more potent) is -0.567.
Sequence TTTCTCAGACACCAGTAGCTTA gave a sensor-assay potency score (higher = more potent) of -0.818.
Take TTAATGATATCATCTGCCCGTC: the sensor-assay potency score (higher = more potent) was -0.544.
TTGGTTCGTTGAATTTTCCCTG showed a sensor-assay potency score (higher = more potent) of 0.266.
In turn, TATCTTTCTTGGGTACTTGTAT gave a sensor-assay potency score (higher = more potent) of -0.285.
The sequence TAACCTGTACATCATAACAGGA returned a sensor-assay potency score (higher = more potent) of -0.501.
Same read-out and setting: in the case of TTGTCTCGAAGTTTGGTTCGTT it was 0.313.
ATAACCTGTACATCATAACAGG gave a sensor-assay potency score (higher = more potent) of -1.03.
Same read-out and setting: in the case of TTTCATTGTCTTGGAAACCATG it was -1.14; in that of TTGATTTTCATTGTCTTGGAAA, -0.899; in that of TTGGCTGCTGTCTTGTCGGGAT, -0.364.
TAAACTGGAAATACCCATCTTC: the sensor-assay potency score (higher = more potent) was determined as 0.528.
On the same count and under the same terms, in the case of TTAATGTAGAGAGTGCGGCTGG it was 0.202.

The target in a further experiment is ACSM5. Described as above. Conditions: shRNA.
On to TCCACTTGATCTCTGCTCCTGT, for which the sensor-assay potency score (higher = more potent) is -0.0695.
On the same count and under the same terms, the figure for TTGAAGAAACAGAAGGGCCGAG is -0.0546; for ATAACTTTGGCATCAACTCGGG it is -0.475; for TTGATCACATCGTCGTTTCTTC it is 0.51.
The same measure, in the same setting: in the case of TACAGCTCCACACCAGTCTGGT it was -0.482; in that of TGACTTCGCAATTTACTCCTTT, -0.271.
The sequence TACTCCTTTGGATCTTTCCAGA registered a sensor-assay potency score (higher = more potent) of -1.3.
The sequence TAACTTTGGCATCAACTCGGGG gave a sensor-assay potency score (higher = more potent) of -0.74.
Still for that read-out and setting: in the case of TTGATCTCTGCTCCTGTGCCAT it was -0.903.
Sequence TTTGACATCTTTAGGGTCGAAG showed a sensor-assay potency score (higher = more potent) of -1.09.
AGAATTGATCACATCGTCGTTT had a sensor-assay potency score (higher = more potent) of -0.999.
TTGAAGAATTGATCACATCGTC: the sensor-assay potency score (higher = more potent) worked out at 0.691.
